According to PubChem BioAssay:
The source made the active and inactive calls. Unless noted, no rule for the calls is given here.

Key:
[1] = HepG2 liver cancer cell viability effects, profiling panel, resazurin fluorescence, 24 h, PK04 Diversity Set (AID 1172); conditions: higher = more signal
[2] = basal S. cerevisiae growth modulation, no modifier, primary screen, OD600, strain BY4716, 24 h, basal condition (AID 1173); conditions: OD600, 24 h, higher = more signal, called active from +8 up or from −8 down
[3] = MM1S myeloma cell viability, profiling panel, resazurin fluorescence, basal, 24 h, PK04 Diversity Set (AID 1174); conditions: higher = more signal, called active from +8 up or from −8 down;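 also: MM1S multiple myeloma cell line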
[4] = target: Dihydroorotate dehydrogenase (quinone), mitochondrial (Plasmodium falciparum (isolate 3D7)) (UniProt Q08210); assay: PfDHODH enzyme inhibitors, primary screen, biochemical, C-terminal His tag, absorbance 600 nm (AID 1175); conditions: DCIP absorbance 600 nm, higher = more signal, called active from +8 up or from −8 down;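 also: recombinant parasite enzyme with a five histidine tag at its C terminus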
Dihydroorotate dehydrogenase (quinone), mitochondrial (Plasmodium falciparum (isolate 3D7)), sequence (Q08210 whole entry, looked up): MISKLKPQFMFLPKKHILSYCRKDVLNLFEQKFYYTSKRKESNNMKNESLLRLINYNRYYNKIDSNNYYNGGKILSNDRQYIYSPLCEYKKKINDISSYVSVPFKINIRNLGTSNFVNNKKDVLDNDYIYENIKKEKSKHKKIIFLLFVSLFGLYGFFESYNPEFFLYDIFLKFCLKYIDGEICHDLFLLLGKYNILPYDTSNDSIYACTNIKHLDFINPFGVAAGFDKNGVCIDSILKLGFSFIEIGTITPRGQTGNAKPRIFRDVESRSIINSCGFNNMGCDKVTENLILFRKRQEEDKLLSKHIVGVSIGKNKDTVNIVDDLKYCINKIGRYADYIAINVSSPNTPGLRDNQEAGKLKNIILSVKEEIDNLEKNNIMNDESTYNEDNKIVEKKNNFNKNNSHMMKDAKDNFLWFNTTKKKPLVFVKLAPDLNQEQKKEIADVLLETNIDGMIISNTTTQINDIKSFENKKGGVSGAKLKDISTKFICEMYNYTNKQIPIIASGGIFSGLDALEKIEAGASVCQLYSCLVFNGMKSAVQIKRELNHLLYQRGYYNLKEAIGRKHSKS

[5] = P. aeruginosa biofilm formation inhibitors, primary screen, strain PAO1, LB-PBS medium, absorbance 600 nm (AID 1176); conditions: P. aeruginosa PAO1 growth/biofilm, A600, 12 h; higher = more signal
[6] = S. cerevisiae RM11-1a growth modifiers, primary screen, strain RM11-1a, OD600, basal, 24 h (AID 1177); conditions: OD600, 24 h, higher = more signal, called active from +8 up or from −8 down;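 also: cultures grown under basal conditions with no added stressor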
[7] = E. coli acrAB mutant growth effects, primary screen, E. coli filamentation inducers, strain DRC39, OD650, 24 h (AID 1178); conditions: higher = more signal, called active from +8 up or from −8 down;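 also: growth measured as culture turbidity by optical density at 650 nm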
[8] = E. coli acrAB mutant growth effects, primary screen, E. coli filamentation inducers, strain DRC39, OD650, 48 h (AID 1179);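 also: screen aims at cell division blockers that make cells filament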; conditions: E. coli DRC39 delta-acrAB growth, higher = more signal, called active from +8 up or from −8 down
[9] = RPMI8226 myeloma cell viability, profiling panel, resazurin fluorescence, basal, 24 h, PK04 Diversity Set (AID 1180); conditions: higher = more signal;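 also: RPMI8826 multiple myeloma cell line at 5000 cells per well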
[10] = target: E3 ubiquitin-protein ligase XIAP (Homo sapiens) (UniProt P98170); assay: XIAP binders, primary screen, biophysical, small-molecule microarray, fluorescence 635 nm (AID 1181); conditions: small-molecule microarray binding, higher = more signal;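 also: score merges 667 nm emission and signal to noise over triplicate slides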
E3 ubiquitin-protein ligase XIAP (Homo sapiens), sequence (P98170 whole entry, looked up): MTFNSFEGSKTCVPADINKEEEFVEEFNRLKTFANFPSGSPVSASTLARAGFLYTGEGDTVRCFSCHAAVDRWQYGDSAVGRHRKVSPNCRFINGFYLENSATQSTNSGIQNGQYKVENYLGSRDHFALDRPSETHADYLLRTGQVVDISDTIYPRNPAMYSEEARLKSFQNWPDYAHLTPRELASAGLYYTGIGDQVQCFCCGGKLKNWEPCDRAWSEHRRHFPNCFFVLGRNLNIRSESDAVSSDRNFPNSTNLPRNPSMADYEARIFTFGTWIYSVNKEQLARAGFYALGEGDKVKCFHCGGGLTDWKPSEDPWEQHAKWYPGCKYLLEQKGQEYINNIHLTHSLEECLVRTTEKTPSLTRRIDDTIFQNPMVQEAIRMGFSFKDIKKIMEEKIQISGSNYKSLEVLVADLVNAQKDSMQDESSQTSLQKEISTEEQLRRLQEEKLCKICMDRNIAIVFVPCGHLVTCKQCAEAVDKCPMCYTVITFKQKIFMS

[11] = system: XIP peptide (Xip251-270) binding; assay: small-molecule binders of XIP peptide, primary screen, biochemical, small-molecule microarray, fluorescence 635/667 nm, 0.1 µg/mL protein (AID 1182); conditions: fluorescent protein binding, 635 nm, higher = more signal, called active from +8 up or from −8 down
[12] = system: XIP peptide (Xip251-270); assay: small-molecule binders of XIP peptide, primary screen, biochemical, small-molecule microarray, fluorescence 635/667 nm, 0.5 µg/mL protein (AID 1183); conditions: small-molecule microarray binding, fluorescence 635 nm; higher = more signal
[13] = Plasmodium falciparum growth inhibition, primary screen, strain 3D7, DAPI fluorescence, 100 nL (AID 1184);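 also: parasites grown inside human red blood cells in medium with human serum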; conditions: P. falciparum 3D7 growth, 3 d, higher = more signal
[14] = target: Homeobox protein Hox-A13 (Mus musculus) (UniProt Q62424); assay: inhibitors of HoxA13-DNA binding, primary screen, biochemical, fluorescence polarization, labeled oligonucleotide (AID 1185); conditions: 15 min, higher = more signal, called active from +8 up or from −8 down
Homeobox protein Hox-A13 (Mus musculus), sequence (Q62424 whole entry, looked up): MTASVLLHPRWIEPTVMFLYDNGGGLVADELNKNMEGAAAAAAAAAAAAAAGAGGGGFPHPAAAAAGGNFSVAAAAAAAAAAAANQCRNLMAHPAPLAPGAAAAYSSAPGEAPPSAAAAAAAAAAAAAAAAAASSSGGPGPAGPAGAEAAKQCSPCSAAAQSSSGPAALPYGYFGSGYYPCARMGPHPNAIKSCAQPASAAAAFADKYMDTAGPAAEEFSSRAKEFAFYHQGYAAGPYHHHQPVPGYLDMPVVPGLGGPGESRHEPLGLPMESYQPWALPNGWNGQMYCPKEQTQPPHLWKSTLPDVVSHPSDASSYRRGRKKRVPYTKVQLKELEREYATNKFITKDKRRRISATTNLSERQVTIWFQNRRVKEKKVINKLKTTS

[15] = inhibitors of hydroxyurea-induced Chk1 phosphorylation, primary screen, imaging, HeLa, phospho-Chk1 antibody, percent positive cells (AID 1186); conditions: hydroxyurea-induced phospho-Chk1 immunofluorescence imaging, higher = more signal
[16] = inhibitors of hydroxyurea-induced Chk1 phosphorylation, primary screen, imaging, HeLa, phospho-Chk1 nuclear intensity (AID 1187); conditions: hydroxyurea-induced phospho-Chk1 immunofluorescence imaging, higher = more signal

Row | Structure (SMILES) | z-score [1] | z-score [2] | z-score [3] | composite z-score [4] | z-score [5] | z-score [6] | z-score [7] | z-score [8] | z-score [9] | composite z-score [10] | composite z-score [11] | composite z-score [12] | z-score [13] | z-score [14] | z-score [15] | z-score [16]
1 | CCCCCN1CC=CC23O[C@@H]4/C=C\CCCOC(=O)C4[C@H]2C(=O)N(CCCCCO)[C@@H]3C1=O (stereo partly drawn) | 0.809 | -1.17 (inactive) | 1.33 (inactive) | -0.869 (inactive) | 0.0962 (inactive) | -1.08 (inactive) | 0.279 (inactive) | -0.0568 (inactive) | 1.33 | 0.165 | 0.388 (inactive) | 0.199 | 0.0701 | -4.75 (inactive) | 0.726 (inactive) | 0.576 (inactive)
2 | COc1cc2c(cc1OC)CN(C(=O)[C@@H]1[C@H]3C(=O)O[C@H](c4ccccc4)[C@H](c4ccccc4)N3[C@H](c3ccc(O)cc3)[C@@]13C(=O)Nc1ccc(C#CC4=CCCCC4)cc13)CC2 | 0.192 | 0.45 (inactive) | 0.466 (inactive) | -0.151 (inactive) | 0.297 (inactive) | 1.48 (inactive) | -0.0342 (inactive) | 0.675 (inactive) | 0.233 | -0.0108 | 0.715 (inactive) | 0.535 | -0.75 | 2.74 (inactive) | 0.0655 (inactive) | 0.407 (inactive)
3 | COC(=O)[C@]1(Cc2ccccc2CN=[N+]=[N-])N=C(c2ccc(OCCCO)cc2)O[C@@H]1c1ccccc1N=[N+]=[N-] | -2 | 1.09 (inactive) | -4.02 (inactive) | -0.123 (inactive) | 1.06 (inactive) | 1.77 (inactive) | 1.74 (inactive) | 0.918 (inactive) | -6.89 | -0.188 | 0.0771 (inactive) | 0.724 | -2.04 | 0.381 (inactive) | -0.485 (inactive) | -0.543 (inactive)
4 | O=C1NC(=O)C2C1C=CC(C(O)c1ccc(F)cc1)N2Nc1ccc(Cl)cc1Cl (stereo not drawn) | -2.15 | -16.3 (active) | -1.28 (inactive) | 0.827 (inactive) | 1.06 (inactive) | -8.86 (active) | -0.2 (inactive) | -1.52 (inactive) | -1.79 | 0.285 | -0.138 (inactive) | -0.258 | -0.525 | -5.48 (inactive) | -0.142 (inactive) | 0.116 (inactive)
5 | CCCCN1CC=CC23O[C@@H]4/C=C\CCC(C)OC(=O)C4[C@H]2C(=O)N(CCO)[C@@H]3C1=O (stereo partly drawn) | 1 | 0.256 (inactive) | 0.498 (inactive) | -0.252 (inactive) | 0.0279 (inactive) | -0.348 (inactive) | 0.32 (inactive) | -0.178 (inactive) | 0.82 | 0.0026 | 0.874 (inactive) | -0.629 | -0.165 | -5.58 (inactive) | -0.967 (inactive) | -0.862 (inactive)
6 | CO[C@H]1O[C@H](CO)[C@@H](OC(=O)Nc2cccc(F)c2)[C@H](OC(=O)c2cc3ccccc3[nH]2)[C@H]1OC(=O)c1cc2ccccc2[nH]1 | -2.49 | -0.21 (inactive) | -2.63 (inactive) | -0.603 (inactive) | 1.1 (inactive) | -0.67 (inactive) | 0.181 (inactive) | 1.02 (inactive) | -2.46 | 0.331 | -0.194 (inactive) | -0.141 | -0.194 | -0.266 (inactive) | -0.313 (inactive) | -0.455 (inactive)
7 | COC(=O)c1c2oc(c1C(=O)OC)C(=O)N[C@H](Cc1ccccc1)Cn1cc(nn1)C1(CCCCC1)NC(=O)N[C@H](CO)CC2 | 0.483 | -2.6 (inactive) | 0.247 (inactive) | -0.174 (inactive) | 0.772 (inactive) | 0.0801 (inactive) | -0.051 (inactive) | 0.565 (inactive) | 0.245 | -0.113 | 0.772 (inactive) | -0.652 | 0.764 | -3.34 (inactive) | -0.0529 (inactive) | -0.669 (inactive)
8 | CO[C@H]1O[C@H](CO)[C@@H](OC(=O)Nc2ccccc2)[C@@H]2OC(=O)[C@@H](Cc3ccccc3)C/C=C/C[C@H](Cc3ccccc3)C(=O)O[C@@H]12 | -0.472 | 0.153 (inactive) | -2.22 (inactive) | -1.38 (inactive) | 0.0126 (inactive) | 1.04 (inactive) | -0.409 (inactive) | 0.582 (inactive) | -0.381 | 0.381 | 0.0585 (inactive) | 0.455 | 0.232 | -0.539 (inactive) | -0.741 (inactive) | -0.467 (inactive)
9 | CCCCC(=C=CC[C@@H](O)c1ccc(OCCO)cc1)CCO | 1.02 | -4.12 (inactive) | 1.54 (inactive) | -2.3 (inactive) | -0.0585 (inactive) | 0.271 (inactive) | 1.34 (inactive) | 0.672 (inactive) | 1.3 | 0.794 | 0.218 (inactive) | 0.336 | -1.39 | -3.71 (inactive) | 0.102 (inactive) | 0.509 (inactive)
10 | COC(=O)[C@@]1(Cc2ccc(OC)cc2)[C@@H]2[C@@H](CC(=O)[C@H]2CC(=O)C(=O)N(C)C)CN1C(=O)c1ccccc1 | -0.54 | 1.05 (inactive) | -2.89 (inactive) | -0.284 (inactive) | 1.02 (inactive) | 0.415 (inactive) | 0.243 (inactive) | 0.358 (inactive) | -4.19 | 0.489 | 0.206 (inactive) | 0.516 | -1.56 | -2.61 (inactive) | 0.0341 (inactive) | -1.04 (inactive)
11 | C=CCOC(=O)[C@@H]1[C@H]2C(=O)O[C@H](c3ccccc3)[C@H](c3ccccc3)N2[C@H](c2ccc(OCCOC(=O)[C@H]3C[C@H]4C(=O)N[C@@H](CCCCN(C)C)C(=O)N4[C@H]3c3cccc(OCCO)c3)cc2)[C@@]12C(=O)Nc1ccccc12 | 0.594 | 0.756 (inactive) | 0.75 (inactive) | 0.0193 (inactive) | -0.475 (inactive) | 0.237 (inactive) | 0.292 (inactive) | 0.352 (inactive) | 0.835 | -0.0102 | 0.876 (inactive) | 0.686 | -0.405 | -1.64 (inactive) | -0.224 (inactive) | -0.375 (inactive)
12 | COc1cc(Cc2cc3c(c(CCc4ccccc4)n2)[Si](C(C)C)(C(C)C)O[C@H]3c2ccccc2)cc(OC)c1OC | -0.877 | -17.2 (active) | -0.489 (inactive) | -0.435 (inactive) | 0.113 (inactive) | -0.234 (inactive) | -0.264 (inactive) | -0.65 (inactive) | -0.163 | 0.355 | 0.41 (inactive) | 0.202 | 0.578 | -5.59 (inactive) | -0.167 (inactive) | -0.286 (inactive)
13 | COC(=O)[C@@]1(Cc2ccc(F)cc2)[C@H]2c3cc(C(=O)N(C)C)n(Cc4ccsc4Br)c3C[C@H]2CN1C(=O)c1ccccc1 | -1.05 | 1.08 (inactive) | -1.36 (inactive) | -0.713 (inactive) | 1 (inactive) | 0.47 (inactive) | -1.52 (inactive) | -0.85 (inactive) | -2.7 | 0.447 | 1.29 (inactive) | 0.102 | -1.75 | -5.36 (inactive) | -0.219 (inactive) | -1.12 (inactive)
14 | COc1ccc(CCNC(=O)[C@@H]2c3ccccc3C(=O)N(C(C)C)[C@H]2c2ccc(CO)cc2)cc1 | 0.862 | -0.313 (inactive) | 1.35 (inactive) | 0.261 (inactive) | -0.935 (inactive) | 0.326 (inactive) | 0.364 (inactive) | 0.246 (inactive) | 1.53 | -0.178 | -0.343 (inactive) | -0.898 | 1.13 | -2.13 (inactive) | -0.182 (inactive) | -0.238 (inactive)
15 | Cc1c(NC(=O)/C(C#N)=C/C=C/c2ccc([N+](=O)[O-])cc2)c(=O)n(-c2ccccc2)n1C | -0.559 | -0.546 (inactive) | 0.11 (inactive) | 0.142 (inactive) | -0.736 (inactive) | -0.254 (inactive) | -0.465 (inactive) | -0.412 (inactive) | 0.664 | -0.0581 | 1.97 (inactive) | 0.77 | -0.363 | -4.12 (inactive) | -0.023 (inactive) | 0.501 (inactive)
16 | COCCCNC(=O)[C@@]1(Cc2ccccc2I)c2ccccc2C(=O)N(Cc2ccccc2OC)[C@H]1c1ccc(CO)cc1 | -0.831 | -0.366 (inactive) | -0.0499 (inactive) | 0.671 (inactive) | 0.18 (inactive) | 1.06 (inactive) | -0.033 (inactive) | -0.113 (inactive) | 0.317 | 0.0506 | 1.02 (inactive) | 0.0714 | -1.07 | -4.88 (inactive) | -0.14 (inactive) | 0.04 (inactive)
17 | COc1ccc(CCNC(=O)[C@@]2(c3ccc([N+](=O)[O-])cc3)CC(=O)N(C3CCCCC3)[C@@H]2c2ccc(CO)cc2I)cc1 | -1.29 | 0.633 (inactive) | -0.949 (inactive) | 1.45 (inactive) | 0.14 (inactive) | 1.86 (inactive) | 0.359 (inactive) | -0.0406 (inactive) | -0.593 | -0.16 | 0.548 (inactive) | 0.671 | -1.96 | -3.27 (inactive) | 0.129 (inactive) | 0.294 (inactive)
18 | CO[C@H]1O[C@H](CO)[C@@H](OC(=O)CCc2ccccc2)[C@@H]2OC(=O)[C@@H](Cc3ccc4ccccc4c3)C/C=C/C[C@H](Cc3ccc4ccccc4c3)C(=O)O[C@@H]12 | -0.826 | -0.998 (inactive) | -0.333 (inactive) | -1.32 (inactive) | -0.0558 (inactive) | -1.11 (inactive) | 0.552 (inactive) | 0.9 (inactive) | -0.591 | 0.0302 | 0.204 (inactive) | 0.448 | -2.13 | -4.15 (inactive) | -0.267 (inactive) | -0.343 (inactive)
